# HT1080 IDH1KD tx: kills HT-1080 cells with IDH1 knockdown. Potency, µM (series often up to 46.1 µM), inactives show at the highest dose activity, negative = toxicity, usual class: cytotoxic. actives 2% (n = 360,000). HT-1080 IDH1 knockdown viability, ATP luminescence, 48 h;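 further: 0% = DMSO wells and -100% = cell-free medium wells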
#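 Assay cells: HT-1080 with IDH1 knockdown, 750 per well, RPMI/5% FBS. Exposure: 48 h at 37 °C following 2 h pre-incubation. Read: CellTiter-Glo luminescence; fitted concentration-response, curve class assigned.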
# KB-3-1 cytotox: KB-3-1 parental cell cytotoxicity; KB-3-1 viability, CellTiter-Glo ATP luminescence, 72 h; Potency, µM (series often up to 46.1 µM), most hits filed as cytotoxic; actives 1.4% (n = 400,000); AID 1347075; further: nearly all actives have a fitted effect of over 60% in size
#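 72 h, 37 °C compound treatment of KB-3-1 parental cells; CellTiter-Glo added, 10 min, luminescence read. Data corrected against DMSO-only plates and normalized before curve fitting.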
# TDP1 cell CPT: growth inhibition of DT40 Tdp1-/-;hTDP1 cells with camptothecin (screen for TDP1 inhibitors). chicken DT40 Tdp1-/-;hTDP1 cells + 20 nM CPT, ATP luminescence, 48 h. Potency, µM (top dose mostly 46.2 µM), inactives show top-dose activity change, negative = growth inhibition, actives largely listed as inhibitors. actives 12% (n = 420,000). AID 686979; further: nearly all actives have a fitted effect of over 55% in size
#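 Cell growth measured by CellTiter-Glo luminescence after a minimum 48 h, 37 C compound exposure with 20 nM CPT in Tdp1-knockout DT40 cells stably expressing hTDP1, seeded 400/well; qHTS titration format.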
# HT1080NT lethal: kills 2HG-producing HT-1080-NT fibrosarcoma cells. AID 686970. actives 1.6% (n = 360,000). HT-1080-NT fibrosarcoma viability, CellTiter-Glo ATP luminescence, 48 h. Potency, µM (series often up to 46.1 µM), for inactives: top-dose activity, negative = less viability, usual class: cytotoxic;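 further: NT is the 2HG producing partner of a matched IDH1 knockdown line; 0% = DMSO-treated cells and -100% = media-only wells without cells; nearly all actives have a fitted effect of over 55% in size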
#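 HT-1080-NT fibrosarcoma cells (2HG-overproducing), 750 cells/well in RPMI with 5% FBS, dosed after 2 h and incubated 48 h at 37C. CellTiter-Glo luminescence normalized to DMSO and no-cell wells; concentration-response curves fitted and classed.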
# DT40 TDP1 no CPT: qHTS for Inhibitors of human tyrosyl-DNA phosphodiesterase 1 (TDP1): qHTS in cells in absence of CPT | DT40 Tdp1-/- hTDP1 cells, no CPT, ATP luminescence, 48 h | Potency, µM (highest dose often 46.2 µM), for inactives: at the top dose activity change, negative = growth inhibition, usual class: inhibitors | actives 15% (n = 420,000) | AID 686978, 2013; further: nearly all actives have a fitted effect of over 55% in size
#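 Stably hTDP1-transfected Tdp1-null chicken DT40 cells were treated with library compounds minus camptothecin and grown for at least 48 hr at 37 °C, after which cellular ATP was quantified by luminescence.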
# KB-V1 cytotox: KB-V1 MDR subline cytotoxicity; KB-V1 MDR cells viability, CellTiter-Glo, 72 h; Potency, µM (series often up to 46.1 µM), hits mostly cytotoxic; actives 3.4% (n = 400,000); further: nearly all actives have a fitted effect of over 60% in size
#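 Following 72 h at 37 degrees C with compound, KB-V1 cell viability was read by CellTiter-Glo luminescence, medium being phenol-red-free DMEM plus 10% FBS; concentration-response parameters came from normalized, curve-fitted qHTS data.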
# Numbers without * were called inactive; i = inactive; ? = inconclusive; · = not tested or not shown. Rows were chosen to be rich in hits. Some 19% of all compounds tested hit in one or more screens of this group. The call rests on the fitted dose curve; in most records, active means well fitted curve in the direction sought with a large enough effect; inconclusive means small, poorly fitted or top-dose-only effect, or another doubt; inactive means no such curve, though single readings can be large; an effect the other way counts as inactive or inconclusive. Unless noted, on the % scale 0 is the no-effect control and ±100 the full control effect; potency means the concentration at half of the fitted maximal effect.
SMILES,HT1080 IDH1KD tx,KB-3-1 cytotox,TDP1 cell CPT,HT1080NT lethal,DT40 TDP1 no CPT,KB-V1 cytotox
COc1ccc(-c2csc3ncnc(N4CCN(c5ccccc5OC)CC4)c23)cc1,-7%,?,?,-18%,18µM*,?
COc1cccc(C(=O)N2CCN=C2SC)c1,-1%,i,7%,0%,-3%,i
O=C1CC(Sc2nnc(-c3ccccc3)o2)C(=O)N1c1ccccc1 (configuration not stated),-6%,i,2.9µM*,-2%,4.6µM*,i
COC(=O)c1ccc(C(=O)OC)c(NC(=S)N2CCCCC2C)c1 (configuration not stated),8%,i,-29%,15%,?,15µM*
O=C(CN1CCc2ccccc2C1)Nc1ccccc1C(=O)NC1CC1,16%,?,1%,5%,-28%,i
COc1cccc(-c2nc(CS(=O)(=O)CC(=O)NC3CCCc4ccccc43)c(C)o2)c1 (configuration not stated),-7%,?,23µM*,-1%,18µM*,?
COc1ccc(N(Cc2ccccc2)C(=O)c2nc(SC)ncc2Cl)cc1,·,?,10µM*,·,5.2µM*,?
NNC(=O)c1[nH]c(-c2ccccc2)cc1-c1ccccc1,?,i,-24%,?,?,i
CCN(C(=O)COc1cc(=O)n(CC)c2ccccc12)c1cc(Cl)ccc1OC,1%,i,?,-11%,21µM*,?
CCOc1ccc(Nc2cc(C)c(C#N)c3nc4ccccc4n23)cc1,·,i,?,·,-28%,i
CN(C)C(=O)c1cnc(Sc2ncc(C(F)(F)F)cc2Cl)n1C,9%,i,8.2µM*,1%,8.2µM*,i
O=C(CSC(=S)N1CCOCC1)c1cc2ccccc2oc1=O,0%,i,?,-2%,?,i
Cc1nnc(SCC(=O)N2CCC(C(N)=O)CC2)s1,6%,i,-4%,11%,1%,i
Cc1cc(C(=O)Nc2nc(-c3ccccn3)cs2)ccc1[N+](=O)[O-],?,?,2.3µM*,-19%,2.9µM*,?
O=C(CN1C(=O)C2(SCC(=O)N2c2ccc(F)c(F)c2)c2ccccc21)Nc1ccccc1F (configuration not stated),·,i,-12%,·,-20%,i
COc1ccc2[nH]c(C)c(CCNC(=S)Nc3ccccc3C)c2c1,-2%,i,18µM*,-3%,?,i
OCC1OC(n2ccc3c2ncn2ncnc32)C(O)C1O (configuration not stated),0.65µM*,?,0.37µM*,0.58µM*,0.46µM*,0.65µM*
COc1cccc(NC(=O)CCC(=O)N2CC(C)Oc3ccc(C)cc32)c1 (configuration not stated),1%,i,?,-2%,?,i
O=C(/C=C/c1ccco1)Nc1cccc(C(=O)Nc2ccccc2C(=O)O)c1,3%,i,-2%,0%,16%,?
C=CC1=C(C)/C(=C/c2[nH]c(Cc3[nH]c(/C=C4\NC(=O)C(C)=C4C=C)c(C)c3CCC(=O)O)c(CCC(=O)O)c2C)NC1=O,·,·,-49%,·,-14%,·
CCOc1cc2nc(-c3ccc(OC)c(OC)c3)nc(N3CCOCC3)c2cc1OC,?,?,21µM*,?,?,?
CC(=O)N1CCc2c(sc(NC(=O)c3ccc(S(=O)(=O)N(C)CC4CCCO4)cc3)c2C(N)=O)C1 (configuration not stated),12%,i,?,11%,?,i
O=C(COc1cccc(Br)c1)Nc1ccc(N2CCOCC2)cc1N1CCOCC1,13%,i,18µM*,?,?,i
COc1cc(C(=O)Nc2ccc3c(c2)Cc2ccccc2-3)cc(OC)c1OC,-13%,i,-22%,-2%,?,i
Cc1cccc2cc(CN(Cc3cccnc3)C(=S)NCCCN(C)C)c(=O)[nH]c12,-1%,i,13µM*,-10%,?,i
SMILES,HT1080 IDH1KD tx,KB-3-1 cytotox,TDP1 cell CPT,HT1080NT lethal,DT40 TDP1 no CPT,KB-V1 cytotox
CC1CC(=O)N(c2ccc(NCCc3ccc(O)cc3)c([N+](=O)[O-])c2)C1=O (configuration not stated),-16%,i,16µM*,-4%,15µM*,?
CN1C2CCC1/C(=C\c1ccc(F)cc1)C(=O)/C2=C/c1ccc(F)cc1,10%,?,21µM*,-2%,16µM*,23µM*
CC(C)Nc1nc2nonc2nc1Nc1ccccc1,?,18µM*,2%,-19%,?,?
CC1CC(C)CN(S(=O)(=O)CC23CCC(CC2=O)C3(C)C)C1 (configuration not stated),12%,i,-1%,17%,-18%,i
COc1cc(/C=C/C(=O)c2ccc(Cl)s2)cc(OC)c1O,11µM*,i,?,?,29µM*,?
Cc1noc(C)c1NC(=O)Nc1cccc2c1O[C@@H](CN(C)C(=O)Nc1ccc3c(c1)OCO3)[C@@H](C)CN([C@H](C)CO)C2=O,13%,i,?,13%,?,i
O=c1[nH]cnc2c1ncn2[C@H]1C[C@H](O)[C@@H](CO)O1,·,i,13µM*,·,?,?
COc1cccc(N2C(=O)Nc3ccc(Br)cc3C2(O)C(=O)NCCCOC(C)C)c1 (configuration not stated),19%,i,12%,17%,-1%,i
Cc1ccc(NC(=O)CCNS(=O)(=O)c2ccc3[nH]c(=O)oc3c2)cc1N(C)C,8%,i,15%,0%,1%,i
COc1cc(/C=N/NC(=S)NC2CC3C=CC2C3)cc(OC)c1OC (configuration not stated),-23%,i,?,-8%,?,?
CCN(CC)S(=O)(=O)c1ccc(N/N=C/c2cc(OC)c(OC)cc2OC)nc1,1%,i,-5%,1%,?,i
COCCCNC(=O)CCC(=O)N1Cc2ccccc2Oc2ncccc21,·,i,-19%,·,0%,i
CCC(=O)c1cn(CC(=O)Nc2ccc(F)cc2)c2ccccc12,-18%,i,-8%,-7%,-2%,i
CCc1ccc(CNC(=O)c2ccc3c(c2)nc2n3CCOC2)cc1,·,i,-24%,·,?,i
O=C(Cc1cc(=O)oc2cc(O)ccc12)NC(Cc1ccc(Cl)cc1)C(=O)O (configuration not stated),5%,i,-42%,12%,?,?
CCOc1ccc(-n2c(SCc3nc(-c4ccc(OC)cc4)no3)nnc2-c2ccncc2)cc1,·,i,?,·,?,i
CSc1ccccc1OCc1cc(C(=O)N2CCc3c(Cl)cccc3C2)no1,-1%,i,23µM*,-6%,?,i

# Screening results as filed in PubChem BioAssay.
